# Publication PMC5540273 (PLoS ONE, 2017)
# Like-named read-outs stand apart in the source and are kept apart here.
# Key:
# CAMK1 = settings: concentration: 1 μM,replicates: in singlicate; n = 1
# CAMK2A = settings: concentration: 1 μM,replicates: in singlicate; n = 1
# CAMK2B = settings: concentration: 1 μM,replicates: in singlicate; n = 1
# CAMK2D = settings: concentration: 1 μM,replicates: in singlicate; n = 1
# CAMK2G = settings: concentration: 1 μM,replicates: in singlicate; n = 1
# CAMK4 = settings: concentration: 1 μM,replicates: in singlicate; n = 1
# CAMKK1 = settings: concentration: 1 μM,replicates: in singlicate; n = 1
# CAMKK2 = settings: concentration: 1 μM,replicates: in singlicate; n = 1
# CASK = settings: concentration: 1 μM,replicates: in singlicate; n = 1
# CDC2L1 = tested on: T1, CDC2L1; settings: concentration: 1 μM,replicates: in singlicate; n = 1
# T1 construct: gene CDK11B
# CDC2L2 = settings: concentration: 1 μM,replicates: in singlicate; n = 1
# CDC2L5 = tested on: T2, CDC2L5; settings: n = 1
# T2 construct: gene CDK13
# CDK11 = tested on: T3, CDK11; settings: concentration: 1 μM,replicates: in singlicate; n = 1
# T3 construct: gene CDK19
# CDK2 = settings: concentration: 1 μM,replicates: in singlicate; n = 1
# CDK3 = settings: concentration: 1 μM,replicates: in singlicate; n = 1
# CDK4-cyclinD1 = settings: n = 1
# CDK4-cyclinD3 = settings: n = 1
# CDK4 = settings: n = 1
# CDK5 = settings: concentration: 1 μM,replicates: in singlicate; n = 1
# CDK7 = settings: concentration: 1 μM,replicates: in singlicate; n = 1
# [1] = concentration: 1 μM,replicates: in singlicate
# 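Further: KINOMEscan kinase panel screen.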
smiles,measurement,setting,value
CNC(=O)c1ccccc1Nc1nc(Nc2cccc(CS(C)(=O)=O)c2)ncc1C.O=CO [GSK1520489],%Inh,CAMK1,76%
same,%Inh,CAMK2A,1%
same,%Inh,CAMK2B,0%
same,%Inh,CAMK2D,16%
same,%Inh,CAMK2G,34%
same,%Inh,CAMK4,0%
same,%Inh,CAMKK1,88%
same,%Inh,CAMKK2,91.2%
same,%Inh,CASK,59%
same,%Inh,CDC2L1,0%
same,%Inh,CDC2L2,0%
same,%Inh,CDC2L5; [1],0%
same,%Inh,CDK11,0%
same,%Inh,CDK2,16%
same,%Inh,CDK3,36%
same,%Inh,CDK4-cyclinD1; [1],0%
same,%Inh,CDK4-cyclinD3; [1],19%
same,%Inh,CDK4; [1],30%
same,%Inh,CDK5,0%
same,%Inh,CDK7,89%
COc1cccc(OC)c1C(=O)Nc1cccc(-c2nn3ccccc3c2-c2ccnc(Nc3cccc(F)c3)n2)c1 [GSK361065],%Inh,CAMK1,19%
same,%Inh,CAMK2A,27%
same,%Inh,CAMK2B,6%
same,%Inh,CAMK2D,0%
same,%Inh,CAMK2G,0%
same,%Inh,CAMK4,0%
same,%Inh,CAMKK1,4%
same,%Inh,CAMKK2,0%
same,%Inh,CASK,15%
same,%Inh,CDC2L1,0%
same,%Inh,CDC2L2,0%
same,%Inh,CDC2L5; 1 µM,1%
same,%Inh,CDK11,0%
same,%Inh,CDK2,0%
same,%Inh,CDK3,0%
same,%Inh,CDK4-cyclinD1; 1 µM,0%
same,%Inh,CDK4-cyclinD3; 1 µM,7%
same,%Inh,CDK4; 1 µM,0%
same,%Inh,CDK5,21%
same,%Inh,CDK7,22%
COc1cccc(C2=C(Nc3cccc(Cl)c3)C(=O)NC2=O)c1 [SB-341556],%Inh,CAMK1,1%
same,%Inh,CAMK2A,22%
same,%Inh,CAMK2B,0%
same,%Inh,CAMK2D,14%
same,%Inh,CAMK2G,27%
same,%Inh,CAMK4,0%
same,%Inh,CAMKK1,3%
same,%Inh,CAMKK2,4%
same,%Inh,CASK,43%
same,%Inh,CDC2L1,0%
same,%Inh,CDC2L2,0%
same,%Inh,CDC2L5; [1],0%
same,%Inh,CDK11,0%
same,%Inh,CDK2,7%
same,%Inh,CDK3,4%
same,%Inh,CDK4-cyclinD1; [1],0%
same,%Inh,CDK4-cyclinD3; [1],14%
same,%Inh,CDK4; [1],0%
same,%Inh,CDK5,0%
same,%Inh,CDK7,14%
COc1cc2c(Nc3ccc(NC(=O)c4ccccc4)cc3)ncnc2cc1OCCCN1CCOCC1 [GSK301329],%Inh,CAMK1,40%
same,%Inh,CAMK2A,0%
same,%Inh,CAMK2B,0%
same,%Inh,CAMK2D,0%
same,%Inh,CAMK2G,1%
same,%Inh,CAMK4,0%
same,%Inh,CAMKK1,0%
same,%Inh,CAMKK2,0%
same,%Inh,CASK,17%
same,%Inh,CDC2L1,0%
same,%Inh,CDC2L2,7%
same,%Inh,CDC2L5; [1],0%
same,%Inh,CDK11,0%
same,%Inh,CDK2,0%
same,%Inh,CDK3,2%
same,%Inh,CDK4-cyclinD1; [1],0%
same,%Inh,CDK4-cyclinD3; [1],0%
same,%Inh,CDK4; [1],7%
same,%Inh,CDK5,0%
same,%Inh,CDK7,24%
Cc1nnc(-c2ccc3occ(-c4ccc(S(C)=O)cc4)c3n2)o1 (stereo not shown),%Inh,CAMK1,3%
same,%Inh,CAMK2A,0%
same,%Inh,CAMK2B,0%
same,%Inh,CAMK2D,0%
same,%Inh,CAMK2G,0%
same,%Inh,CAMK4,0%
same,%Inh,CAMKK1,6%
same,%Inh,CAMKK2,11%
same,%Inh,CASK,0%
same,%Inh,CDC2L1,0%
same,%Inh,CDC2L2,0%
same,%Inh,CDC2L5; [1],0%
same,%Inh,CDK11,0%
same,%Inh,CDK2,6%
same,%Inh,CDK3,0%
same,%Inh,CDK4-cyclinD1; [1],0%
same,%Inh,CDK4-cyclinD3; [1],0%
same,%Inh,CDK4; [1],0%
same,%Inh,CDK5,0%
same,%Inh,CDK7,0%
Cn1cc(-c2cccc3c(N)c(C(N)=O)nnc23)cn1,%Inh,CAMK1,33%
same,%Inh,CAMK2A,7%
same,%Inh,CAMK2B,2%
same,%Inh,CAMK2D,15%
same,%Inh,CAMK2G,0%
same,%Inh,CAMK4,0%
same,%Inh,CAMKK1,5%
same,%Inh,CAMKK2,6%
same,%Inh,CASK,4%
same,%Inh,CDC2L1,1%
same,%Inh,CDC2L2,7%
same,%Inh,CDC2L5; [1],10%
same,%Inh,CDK11,19%
same,%Inh,CDK2,17%
same,%Inh,CDK3,30%
same,%Inh,CDK4-cyclinD1; [1],8%
same,%Inh,CDK4-cyclinD3; [1],7%
same,%Inh,CDK4; [1],0%
same,%Inh,CDK5,3%
same,%Inh,CDK7,26%
CC(=O)Nc1ccc(-c2cc3ncnc(SCC(=O)O)c3s2)cc1,%Inh,CAMK1,0%
same,%Inh,CAMK2A,55%
same,%Inh,CAMK2B,58%
same,%Inh,CAMK2D,21%
same,%Inh,CAMK2G,18%
same,%Inh,CAMK4,23%
same,%Inh,CAMKK1,90.6%
same,%Inh,CAMKK2,92.3%
same,%Inh,CASK,8%
same,%Inh,CDC2L1,9%
same,%Inh,CDC2L2,17%
same,%Inh,CDC2L5; [1],0%
same,%Inh,CDK11,26%
same,%Inh,CDK2,12%
same,%Inh,CDK3,4%
same,%Inh,CDK4-cyclinD1; [1],16%
same,%Inh,CDK4-cyclinD3; [1],31%
same,%Inh,CDK4; [1],0%
same,%Inh,CDK5,14%
same,%Inh,CDK7,40%
CCn1c(-c2nonc2N)nc2cncc(CNC3CCNCC3)c21.Cl [SB-747651],%Inh,CAMK1,19%
same,%Inh,CAMK2A,0%
same,%Inh,CAMK2B,0%
same,%Inh,CAMK2D,5%
same,%Inh,CAMK2G,17%
same,%Inh,CAMK4,71%
same,%Inh,CAMKK1,1%
same,%Inh,CAMKK2,16%
same,%Inh,CASK,16%
same,%Inh,CDC2L1,0%
same,%Inh,CDC2L2,0%
same,%Inh,CDC2L5; [1],0%
same,%Inh,CDK11,5%
same,%Inh,CDK2,0%
same,%Inh,CDK3,11%
same,%Inh,CDK4-cyclinD1; [1],0%
same,%Inh,CDK4-cyclinD3; [1],14%
same,%Inh,CDK4; [1],33%
same,%Inh,CDK5,0%
same,%Inh,CDK7,0%
